Results on 54 compounds are retold here after PubChem BioAssay AID590 (National Center for Advancing Translational Sciences (NCATS), 2007).

Out of some 59,000 compounds screened, about 6,500 (11%) were called active. Another 15% or so got no clear call; they are omitted. Cut-off read from the data, not from the text of the source: active = max dye-equivalent concentration above about 10 nM; inconclusive = mostly about 1.1 nM to 9.6 nM; inactive = weaker than that. The sample as a whole holds a higher share of actives than the screen did.

This assay in a line: qHTS Assay for Spectroscopic Profiling in A350 Spectral Region. The settings on record: Compound autofluorescence, 340/450 nm, Alexa 350 dye-equivalents; stronger effect = higher value.
With `O=C(Nc1ccccc1F)c1cc(S(=O)(=O)N2CCCCC2)cs1`, the max dye-equivalent concentration entry was “inactive”.
Take `Fc1ccccc1OCCSc1nc2ccccc2o1`: the max dye-equivalent concentration entry is “inactive”.
Turning to `CCOC(=O)C1CCN(C(=O)CSc2cc(=O)n(C)c3ccccc23)CC1`, the max dye-equivalent concentration entry is “inactive”.
With `COC(=O)c1[nH]c2ccccc2c1NC(=O)CN1CCCc2ccccc21` the entry was “inactive”.
To `O=C(CCCn1c(=O)oc2ccccc21)Nc1cccnc1` belongs “inactive”; to `Cc1cc(N2CCCC2)n2nc(C)c(-c3ccccc3)c2n1`, 220 nM (active); to `COc1ccccc1NC(=O)CSc1nnc(Cn2nnc(-c3ccccc3)n2)n1-c1ccccc1`, “inactive”.
With `CCC(C)n1[nH]c(=O)cc1N` (centres undefined) the entry was “inactive”; with `N#Cc1ccccc1-n1c(N)c(C(=O)N2CCCC2)sc1=S`, “inactive”; with `COc1ccc2c(CC(=O)Nc3nnc(C4CC4)s3)coc2c1`, 12 nM (active).
As for `CCCc1cc(=O)[nH]c(SCc2ccc(C#N)cc2)n1`, the max dye-equivalent concentration entry was “inactive”.
On to `CCOC(=O)C1C(=O)C=C(c2ccc(OC)cc2)CC1c1ccco1` (centres undefined), for which the max dye-equivalent concentration was 11 nM (active).
As for `O=C(c1cc(C(F)(F)F)cc(C(F)(F)F)c1)N1CCC[C@@]2(CCN(c3ccccn3)C2)C1`, the max dye-equivalent concentration result was “inactive”.
Turning to `COc1ccccc1-c1cc(NCc2cccs2)ncn1`, the max dye-equivalent concentration entry was “inactive”.
For `c1ccc2c(Nc3ccncc3)nc(-c3ccc4c(c3)OCO4)nc2c1`, the max dye-equivalent concentration is 11 nM (active).
With `Cc1cc(C)c2cc(CN(Cc3cccs3)Cc3nnnn3CC3CCCO3)c(=O)[nH]c2c1` (centres undefined), the max dye-equivalent concentration result was “inactive”.
With `O=c1[nH]nc(Cc2ccccn2)c2ccccc12`, the max dye-equivalent concentration entry was “inactive”.
As for `CCOC(=O)c1c(NC(=O)CCC(=O)NCc2ccco2)sc2c1CCCC2`, the max dye-equivalent concentration entry is “inactive”.
Turning to `O=c1[nH][nH]c(=O)c2cc(N3CCCC3)ccc12`, the max dye-equivalent concentration is 47 nM (active).
For the compound `COCCn1c(=O)c(CCc2ccccc2)nc2cncnc21`, the max dye-equivalent concentration is 88 nM (active).
To `CCCSc1nc2c(c(=O)[nH]c(=O)n2C)n1CCc1ccccc1` belongs “inactive”.
Turning to `COc1ccc(Cn2cccc(NC(=O)Nc3ccc(C#N)cc3)c2=O)cc1`, the max dye-equivalent concentration result was “inactive”.
On to `COc1cccc(NC(=O)C2CCCN2C(=O)OCc2ccccc2)c1` (centres undefined), for which the max dye-equivalent concentration result is “inactive”.
With `CC1(N2CCOCC2)CC2(O)C(=[N+]1[O-])CCc1nonc12` (centres undefined), the max dye-equivalent concentration result is “inactive”.
With `COC(=O)c1ccc(C2C3=C(Nc4nnnn42)c2ccccc2OC3)cc1` (centres undefined) the figure was 74 nM (active); with `CC(C)C1Cc2c(sc3c2c(=O)n(-c2ccccc2)c2nncn32)CO1` (centres undefined), “inactive”; with `CC(=O)N1CCN(CCN=CC2=C(O)CC(C)(C)CC2=O)CC1`, “inactive”.
To `COC(=O)c1ccc(Oc2nc(Nc3ccc(F)cc3)nc(N3CCCC3)n2)cc1` belongs “inactive”; to `COc1ccc(CCNC(=O)CSc2nc(C)nc3c2oc2ccccc23)cc1OC`, “inactive”; to `COc1ccc2[nH]c(=O)c(CN(CC3CCCO3)C(=O)Nc3ccccc3)cc2c1` (centres undefined), 100 nM (active).
As to `Cc1nc(C)c(C(=O)Nc2ccc(C)c(F)c2)o1`, the max dye-equivalent concentration entry is “inactive”.
On to `CCCOC(=O)C1=C(C)NC2=C(C(=O)C(C(=O)OC)C(C)C2)C1c1ccc(N(C)C)cc1` (centres undefined), for which the max dye-equivalent concentration is 22 nM (active).
On to `CCCCCOC(=O)C1=C(C)Nc2nnnn2C1c1ccc(OC)c(OC)c1OC` (centres undefined), for which the max dye-equivalent concentration result was “inactive”.
For `c1ccc(-n2nnnc2N2CCOCC2)cc1`, the max dye-equivalent concentration entry was “inactive”.
`CS(=O)(=O)N1CCC2(CC1)CN(c1ccncc1)C2`: the max dye-equivalent concentration entry is “inactive”.
Turning to `CCOc1ccc(NC(=O)CC2NCCNC2=O)cc1` (centres undefined), the max dye-equivalent concentration result was “inactive”.
`COc1ccc(CN(C(=O)c2cccs2)c2nccs2)cc1OC`: the max dye-equivalent concentration result is “inactive”.
To `CC(=O)N(Cc1cccs1)C1CCOC(C)(C)C1` (centres undefined) belongs “inactive”; to `CCOCCN(C=O)c1cccc(OC)c1`, “inactive”.
Regarding `O=C1CN(C(=O)COC(=O)C2CC(=O)N(Cc3ccco3)C2)c2ccccc2N1` (centres undefined), the max dye-equivalent concentration entry was “inactive”.
`CCOC(=O)Cc1c(C)nc2c(C#N)c(C)nn2c1C`: the max dye-equivalent concentration was 11 nM (active).
Consider `CC(=O)N1CCN(C(=O)c2cccc(S(=O)(=O)Nc3ccc(C)cc3)c2)CC1`, for which the max dye-equivalent concentration result was “inactive”.
Regarding `O=C(c1csnn1)N1CCC2(CC1)CN(c1ncccn1)C2`, the max dye-equivalent concentration result is “inactive”.
As to `Cc1cc(=O)[nH]c(SCC(=O)N2c3ccccc3CC2C)n1` (centres undefined), the max dye-equivalent concentration entry was “inactive”.
On to `Cc1c(S(=O)(=O)O)ccc(N=Nc2c(O)c(C(=O)O)cc3ccccc23)c1Cl`, for which the max dye-equivalent concentration is 12 nM (active).
`CCOc1cc(-c2noc(CCC(=O)N3CCOCC3)n2)ccc1OC`: the max dye-equivalent concentration entry was “inactive”.
With `O=C(CC1N=C2c3ccccc3N=C(SCc3ccccc3Cl)N2C1=O)NCc1ccco1` (centres undefined), the max dye-equivalent concentration is 17 nM (active).
`COc1ccc(CC(=O)Nc2ccc(-c3nnc(-c4ccc(C)cc4)o3)cc2)cc1`: the max dye-equivalent concentration result is “inactive”.
`Cc1csc(NC(=O)CN2CCCCCC2)n1`: the max dye-equivalent concentration entry is “inactive”.
With `COc1ccc(OCC(=O)OCC(=O)Nc2ccc(S(=O)(=O)N3CCCCC3)cc2)cc1` the entry was “inactive”; with `COC(=O)c1ccc(CSc2nncn2C)cc1`, “inactive”; with `CC(C)c1nnc(NC(=O)C2CCCN2S(=O)(=O)c2ccc(Cl)cc2)s1` (centres undefined), “inactive”.
To `Cc1ccccc1CSc1nnc(-c2cccnc2)n1N` belongs “inactive”.
For the compound `COc1ccc(N2CCN(C(=O)CSc3ncnc4c3cnn4-c3ccc(OC)cc3)CC2)cc1`, the max dye-equivalent concentration result is “inactive”.
